Source: PubChem (National Center for Advancing Translational Sciences (NCATS))
Rows were chosen to be rich in hits. Some 5.4% of all compounds tested hit in one or more screens of this group.
CtBP-E1A blk: blocks the CtBP interaction with E1A; 0.49% of 340,000 active; activity change, % (no concentration beside the values); AID 651724; AlphaScreen GST-E1A/His-CtBP binding, 1536-well; hits give low values; in the data active = activity change below about -65%; inconclusive = mostly about -30% to -63%; note: % is set by controls: 0 for no effect and ±100 for the full control effect
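In 5 uL wells, 23 nL compound meets equimolar GST-E1A and His-CtBP (5X stock 125 nM each) for 2 h, 37 °C. Beads (5X, 50 ug/mL) then 1 h, 37 °C, dark.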
Gal4-VP16 FLuc: counter-screen for ROR gamma inhibitors: Gal4-VP16 reporter | AID 2546 | Drosophila S2 Gal4-VP16 UAS-luciferase, luminescence, 20 h | Potency, µM (highest dose often 53.6 µM), inactives show at the top dose activity, negative = inhibition, actives largely listed as inhibitors | 3.5% of 310,000 active;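 note: Gal4-VP16 expression switched on by copper sulfate through the metallothionein promoter; potency is the fitted concentration of half-maximal effect; % is set by controls: 0 for no effect and ±100 for the full control effect; nearly all actives have a fitted effect of over 50% in size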
Six1-Eya2 blk: inhibitors of human Six1/Eya2 interaction; Q15475+O00167; AlphaScreen GST-Six1/His-Eya2 binding, biochemical; hits give low values; activity change, % (concentration not given with the values); 0.56% of 360,000 active; in the data active = activity change below about -65%; inconclusive = mostly about -30% to -63%; note: % is set by controls: 0 for no effect and ±100 for the full control effect
Target sequence (O00167 whole entry, looked up): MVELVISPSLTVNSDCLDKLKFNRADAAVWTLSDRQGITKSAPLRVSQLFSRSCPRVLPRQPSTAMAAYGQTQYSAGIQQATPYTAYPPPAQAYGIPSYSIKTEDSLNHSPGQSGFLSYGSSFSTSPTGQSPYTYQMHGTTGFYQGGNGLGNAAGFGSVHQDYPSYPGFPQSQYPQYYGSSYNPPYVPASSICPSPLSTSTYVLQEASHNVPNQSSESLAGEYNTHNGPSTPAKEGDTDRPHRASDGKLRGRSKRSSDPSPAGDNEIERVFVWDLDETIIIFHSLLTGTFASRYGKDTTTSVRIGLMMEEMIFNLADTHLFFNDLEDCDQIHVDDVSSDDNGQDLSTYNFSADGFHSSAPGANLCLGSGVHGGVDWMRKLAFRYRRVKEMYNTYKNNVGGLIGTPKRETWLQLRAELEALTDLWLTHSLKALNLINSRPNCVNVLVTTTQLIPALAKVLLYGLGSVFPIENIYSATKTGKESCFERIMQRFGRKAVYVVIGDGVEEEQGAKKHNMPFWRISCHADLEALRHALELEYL
Target sequence (Q15475 whole entry, looked up): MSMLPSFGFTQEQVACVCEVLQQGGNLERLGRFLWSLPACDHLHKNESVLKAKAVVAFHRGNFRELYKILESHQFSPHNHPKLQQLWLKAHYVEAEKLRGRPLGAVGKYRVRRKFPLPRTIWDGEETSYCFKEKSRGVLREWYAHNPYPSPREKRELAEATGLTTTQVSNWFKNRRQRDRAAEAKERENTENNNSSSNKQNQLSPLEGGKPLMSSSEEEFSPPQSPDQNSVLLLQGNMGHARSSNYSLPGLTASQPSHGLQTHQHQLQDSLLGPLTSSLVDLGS
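Six1/Eya2 binding was read as AlphaScreen signal after compounds were pinned into GST-Six1 plus His-tagged Eya2 (5X stock 250/500 nM) in pH 8.0 Tris/NaCl/TCEP buffer, beads added, then incubated 1 h, 37 C, dark.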
RORgamma inh: inhibitors of mouse ROR gamma transcriptional activity. Potency, µM (doses to about 53.6 µM), for inactives: at the top dose activity change, negative = inhibition, most hits filed as inhibitors. Drosophila S2 Gal4-RORgamma UAS-luciferase reporter, 20 h. P51450. 5.4% of 310,000 active; note: potency is the fitted concentration of half-maximal effect; % is set by controls: 0 for no effect and ±100 for the full control effect; nearly all actives have a fitted effect of over 60% in size
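Drosophila Schneider cells stably carrying a metallothionein-driven Gal4 DBD–ROR gamma fusion and a UAS-Photinus luciferase reporter were exposed to compound for 1 hr, then induced with copper sulfate (700 uM final) for 20 hr at ambient temperature before luminescence reading.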
p53 reactivation: restores transcriptional activity of mutant p53. Potency, µM (titrated, usually from 92.2 µM), without a hit: at the top dose activity change, positive = activation, actives largely listed as activators. AID 504706. H1299 p53-A138V BP100-luciferase reporter, luminescence, 24 h. 0.063% of 320,000 active; note: potency is the fitted concentration of half-maximal effect; % of control where 0% means no effect; nearly all actives have a fitted effect of over 45% in size
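p53-null H1299 cells stably carrying temperature-sensitive p53-A138V and a BP100-luciferase reporter were pinned with compounds (4-point, 1:5 series) and held 24 hrs at 37 deg C. Luminescence was read 10 min after detection reagent.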
The depositor's hits bear a star; ? = inconclusive; . = not tested or not shown; [ ] = another dose, or the depositor's remark. Unless noted, calls come from the whole dose curve; as a rule, active = well fitted curve in the direction sought with a large enough effect; inconclusive = small, poorly fitted or top-dose-only effect, or another doubt; inactive = no such curve, though single readings can be large; an effect the other way counts as inactive or inconclusive.

SMILES | CtBP-E1A blk | Gal4-VP16 FLuc | Six1-Eya2 blk | RORgamma inh | p53 reactivation
CC(C)(C)C(=O)NC1CC2CCCC(C1)N2C(=O)Nc1ccccc1Cl (stereo unspecified) | 5.1 | -13.7% | 3.6 | 10.4% | -10.7%
CCOC(=O)c1sc(NC(=O)Cc2ccc(C)cc2)nc1C | . | -1.7% | -0.9 | 0.9% | -3.4%
S=c1[nH]nc(COc2ccccc2)n1-c1ccc(Cl)cc1 | -17.1 | . | -12.7 | . | .
O=C(Nc1nc2ccccc2n1Cc1ccc(Cl)cc1)c1ccco1 | 0.0 | 2µM* | -5.8 | 0.708µM* | -6.2%
CCOCCn1c(CC)nc2ccccc21 | 18.4 | 2.4% | -9.3 | -41.7% | -0.3%
O=S(=O)(Nc1nccs1)c1ccc(NCc2cc(Br)cc(Br)c2O)cc1 | . | -2.8% | -90.4* | 30.4% | -0.7%
Cc1cc2cc(CNC(=S)Nc3ccc(OC(F)F)cc3)ccc2n1C | -2.5 | -4.4% | -17.0 | -27.0% | 5.6%
COc1ccc(-n2c(SCC(=O)N3CCOCC3)nc(O)cc2=O)cc1 | 3.2 | 0.3% | -16.0 | 11.2µM* | -5.2%
O=C(c1c[nH]c2ccccc12)C(F)(F)F | . | -1.1% | 9.0 | 25.7% | -3.8%
COc1cccc(NC(=O)c2cc3ccccc3oc2=O)c1 | . | 10µM* | -7.0 | 6.31µM* | .
Cc1cccc(/C=N/NC(=O)c2cc(Br)ccc2O)n1 | -18.1 | ? | -22.8 | ? | ?
C=CCc1cccc(CNc2cnc3ccccc3c2)c1O | . | 7.08µM* | 12.4 | ? | 5.6%
COc1cc2cc(CN(CCc3cccc(C)c3)C(=S)NCCCN3CCOCC3)c(=O)[nH]c2cc1OC | ? | ? | -8.8 | 7.08µM* | -2.4%
Cc1c(CCC(=O)N2CCC[C@H]2C(=O)O)c(=O)oc2cc3oc4c(c3cc12)CCCC4 | -4.5 | ? | -6.3 | 1.26µM* | -0.7%
CCCCN1CNC(=S)N(c2ccc(C(=O)OCC)cc2)C1 | -6.5 | -21.1% | 4.2 | ? | 27.6%
CCOc1cc(N2CCOCC2)c(OCC)cc1NC(=O)c1ccc(OC)cc1 | -10.7 | -14.6% | -0.8 | 30.3% | -2.6%
O=C(O)c1ccc(Cl)c(S(=O)(=O)Nc2ccc3cn[nH]c3c2)c1 | 0.0 | -1.2% | 5.0 | ? | 4.8%
COc1ccc(NC(=O)/C(C#N)=C/c2ccc(-c3ccccc3C(=O)O)o2)cc1 | -14.9 | -2.8% | -5.2 | 19.7% | .
CCN(CCO)C1CC(=O)N(c2ccccc2C)C1=O (stereo unspecified) | 8.3 | 3.55µM* | -2.3 | 3.98µM* | ?
COCCNC(=S)N1CCCC(CO)C1 (stereo unspecified) | 2.2 | 2.5% | 5.1 | -7.1% | -1.0%
Oc1ccc(Cl)cc1-c1cc(-c2cccc(Br)c2)n[nH]1 | 2.6 | 0.891µM* | 0.5 | ? | 14.5%
COc1ccccc1CN1CC(C(=O)NCc2nccn2C)CCC1=O (stereo unspecified) | 2.1 | -2.9% | 3.1 | -12.8% | 3.0%
CC1(C)Cc2c(sc3nc(-c4ccccc4)n(N)c(=O)c23)CO1 | 11.3 | -2.0% | -8.8 | -15.2% | 5.6%
CC1CCCC2(C1)NC(=S)N(c1ccccc1)N2 (stereo unspecified) | -8.0 | -9.1% | 3.0 | 12.6µM* | 4.5%
Cc1ccsc1/C=C/c1ccc2cccc(O)c2n1 | 11.7 | ? | 8.8 | 4.47µM* | 39.8µM*
SMILES | CtBP-E1A blk | Gal4-VP16 FLuc | Six1-Eya2 blk | RORgamma inh | p53 reactivation
Cc1ccccc1/C=N/NC(=O)c1cccnc1 | -10.5 | -9.0% | 6.8 | 6.8% | .
Cc1cc(C)cc(NC(=S)NCCSc2ccc(Cl)cc2)c1 | -2.7 | 5.01µM* | -2.8 | 2.82µM* | -3.2%
CC(C)n1c(-c2ccccc2F)n[nH]c1=S | -3.8 | 11.2µM* | 2.4 | 3.16µM* | -0.8%
O=C(NC(=S)NCCOCc1ccc(Cl)cc1)c1cccnc1 | -0.5 | 17.8µM* | -0.3 | 11.2µM* | -7.2%
O=C(NC(=S)Nc1ccc(-c2ccccc2)cc1)c1ccccc1 | -2.9 | . | -10.7 | . | .
Cn1c(CNC(=O)C(Cc2ccccc2)NC(=O)c2ccccc2F)cc(=O)n(C)c1=O (stereo unspecified) | 1.2 | -1.3% | -1.7 | -1.2% | 3.6%
Nc1nc(=O)n(C2OC(CO)C(O)C2O)cc1Cl (stereo unspecified) | . | -12.5% | . | -19.4% | .
Cc1cc(C)nc(Nc2n[nH]c(-c3ccc(N)cc3)n2)n1 | -0.8 | ? | -0.5 | 0.0% | ?
